Calls of active or inactive are those of the source. Rule as the data show it: active = inhibition above about 31%; inactive = the rest.
assay: reversal of MRP1-mediated doxorubicin resistance, pilot screen, H69AR cells, doxorubicin co-treatment (AID 601); details: H69AR cells, CellTiter-Glo, 72 h; compound alone cytotoxicity; at 10 µM

Structure (SMILES)	viability [%]
Nc1nc(N2CCCCC2)nc(N(c2ccccc2)c2ccccc2)n1	70.6
O=C1c2ccccc2C(Nc2cccnc2)N1Cc1ccccc1Cl (stereo not drawn)	86.3
CCN1CCN(c2nc3c(c(=O)[nH]c(=O)n3C)n2CCSc2nc3ccccc3s2)CC1	88.6
COc1cc(C(O)c2nc3ccccc3n2C)cc(OC)c1OC (stereo not drawn)	103
CCOC(=O)N1CCC(Nc2nc3ccccc3n3cnnc23)CC1	87.1
COc1ccc(C2C(C(C)=O)=C(C)N=c3s/c(=C/c4ccc5c(c4)OCO5)c(=O)n32)cc1 (stereo not drawn)	112
CCOC(=O)C1=C(C)N(C)C(=O)NC1c1ccccc1OC (stereo not drawn)	175
CCCCS(=O)(=O)NC1=NCN(CCOC(=O)c2ccccc2)CN1	102
COc1ccc(-n2c(Cc3cccn3C)nnc2SCC(=O)Nc2cccc(Cl)c2)cc1	85.3
CCC1CCCCN1C(=O)CSc1nnc(-c2ccc(OC)cc2)o1 (stereo not drawn)	87.6
COc1ccc(N(CC(=O)Nc2ccc3c(c2)OCO3)S(=O)(=O)c2c(C)nn(C)c2C)cc1	99
CCOc1ccc(C2CC(c3ccccc3C)n3nc(N)nc3N2)cc1 (stereo not drawn)	87.9
Cc1cc(N)n2nc(-c3ccccc3)cc2n1	80.1
CCCCCn1c(CCNC(=O)CCC)nc2ccccc21	87.4
O=C(c1ccc2c(c1)OCCO2)N1CCCCC1	101
O=C(NCCc1c[nH]c2ccccc12)c1cnc2n(c1=O)CCS2	82
CCc1cc(=O)n2[nH]c(C)c(-c3ccccc3OC)c2n1	100
Cc1ccc(CSc2nc3c(c(=O)[nH]2)CCC3)cc1	93.1
CN(CCNS(=O)(=O)c1ccc2c(c1)oc(=O)n2C)Cc1ccccc1	98.1
COc1ccc(-c2nnc(SCC(=O)NC(C)c3ccccc3)o2)cc1 (stereo not drawn)	100

Structure (SMILES)	viability [%]
CCOc1ccc(Cn2nnc(C(=O)Nc3cc(C)cc(C)c3)c2N)cc1	86.2
CCCCCn1c(CN2CCN(C(=O)c3ccco3)CC2)nc2c1c(=O)n(C)c(=O)n2C	77.5
CCN1CCN(Cc2ccc(NC(=O)Nc3ccccc3)cc2)CC1	88.7
CCCN(CCC)C(=O)c1c(C)[nH]c(C(=O)OCC)c1C	81.4
COc1cccc(C2CC(c3c(Cl)cccc3Cl)n3nc(N)nc3N2)c1 (stereo not drawn)	83.6
Cc1c(C(=O)OCc2ccccc2)[nH]c2c1C(=O)CC(c1ccco1)C2 (stereo not drawn)	6.48
Cn1c(=O)c2c(nc(SCCOc3ccc4ccc(=O)oc4c3)n2C)n(C)c1=O	104
COc1ccc(NC(=O)CN(c2cc(C)cc(C)c2)S(=O)(=O)c2c(C)noc2C)cc1OC	88.2
CCOc1ccc(N2CC(C(=O)Nc3ccccc3OC)CC2=O)cc1 (stereo not drawn)	95.7
CC(C)CNc1oc(-c2ccc(F)cc2)nc1C#N	94.2
O=C(Nc1nnc(N2CCCCCC2)s1)c1cc(-c2ccc(Br)cc2)on1	99.6
Cc1ccc(N=Cc2ccc[nH]2)c(O)c1	81.9
CCCOC(=O)c1[nH]c2c(c1C)C(=O)CC(c1cc(OC)c(OC)c(OC)c1)C2 (stereo not drawn)	74.2
C=CCSc1nc2sc(C)c(C)c2c(=O)[nH]1	90.7
O=C(c1ccc(Br)cc1)N1CCN(S(=O)(=O)c2ccccc2)CC1	92.6
CN(C(=O)c1ccco1)c1nnc(C23CC4CC(CC(C4)C2)C3)s1	75.9
COc1ccc(-c2nc3c(n2O)CCC/C3=N\O)cc1	86.5
CC1CCC(NC(=O)C2(C)CCC(=O)N2Cc2cccnc2)CC1 (stereo not drawn)	78.6
Cc1cnc(NC(=O)CSc2nnc(COc3c(C)cccc3C)o2)s1	87.1

assay: 384-well plate pilot, post-Golgi transport modulator project, inhibition of yeast transport mutant growth (AID 636); details: absorbance 615 nm, about 18 h, stronger effect = higher value

Structure (SMILES)	inhibition
Nc1nc(N2CCCCC2)nc(N(c2ccccc2)c2ccccc2)n1	-5.2% (inactive)
O=C1c2ccccc2C(Nc2cccnc2)N1Cc1ccccc1Cl (stereo not drawn)	-3.2% (inactive)
CCN1CCN(c2nc3c(c(=O)[nH]c(=O)n3C)n2CCSc2nc3ccccc3s2)CC1	-1.73% (inactive)
COc1cc(C(O)c2nc3ccccc3n2C)cc(OC)c1OC (stereo not drawn)	1.95% (inactive)
CCOC(=O)N1CCC(Nc2nc3ccccc3n3cnnc23)CC1	-0.13% (inactive)
COc1ccc(C2C(C(C)=O)=C(C)N=c3s/c(=C/c4ccc5c(c4)OCO5)c(=O)n32)cc1 (stereo not drawn)	-7.81% (inactive)
CCOC(=O)C1=C(C)N(C)C(=O)NC1c1ccccc1OC (stereo not drawn)	-8.24% (inactive)
CCCCS(=O)(=O)NC1=NCN(CCOC(=O)c2ccccc2)CN1	-3.6% (inactive)
COc1ccc(-n2c(Cc3cccn3C)nnc2SCC(=O)Nc2cccc(Cl)c2)cc1	-2.8% (inactive)
CCC1CCCCN1C(=O)CSc1nnc(-c2ccc(OC)cc2)o1 (stereo not drawn)	-3.6% (inactive)
COc1ccc(N(CC(=O)Nc2ccc3c(c2)OCO3)S(=O)(=O)c2c(C)nn(C)c2C)cc1	-0.38% (inactive)
CCOc1ccc(C2CC(c3ccccc3C)n3nc(N)nc3N2)cc1 (stereo not drawn)	-2.82% (inactive)
Cc1cc(N)n2nc(-c3ccccc3)cc2n1	-1.82% (inactive)
CCCCCn1c(CCNC(=O)CCC)nc2ccccc21	-4.67% (inactive)
O=C(c1ccc2c(c1)OCCO2)N1CCCCC1	-0.91% (inactive)
O=C(NCCc1c[nH]c2ccccc12)c1cnc2n(c1=O)CCS2	-3.07% (inactive)
CCc1cc(=O)n2[nH]c(C)c(-c3ccccc3OC)c2n1	0.13% (inactive)
Cc1ccc(CSc2nc3c(c(=O)[nH]2)CCC3)cc1	-0.13% (inactive)
CN(CCNS(=O)(=O)c1ccc2c(c1)oc(=O)n2C)Cc1ccccc1	-2.95% (inactive)
COc1ccc(-c2nnc(SCC(=O)NC(C)c3ccccc3)o2)cc1 (stereo not drawn)	1.87% (inactive)

Structure (SMILES)	inhibition
CCOc1ccc(Cn2nnc(C(=O)Nc3cc(C)cc(C)c3)c2N)cc1	0% (inactive)
CCCCCn1c(CN2CCN(C(=O)c3ccco3)CC2)nc2c1c(=O)n(C)c(=O)n2C	-5.6% (inactive)
CCN1CCN(Cc2ccc(NC(=O)Nc3ccccc3)cc2)CC1	2.82% (inactive)
CCCN(CCC)C(=O)c1c(C)[nH]c(C(=O)OCC)c1C	-0.38% (inactive)
COc1cccc(C2CC(c3c(Cl)cccc3Cl)n3nc(N)nc3N2)c1 (stereo not drawn)	-4.53% (inactive)
Cc1c(C(=O)OCc2ccccc2)[nH]c2c1C(=O)CC(c1ccco1)C2 (stereo not drawn)	4.87% (inactive)
Cn1c(=O)c2c(nc(SCCOc3ccc4ccc(=O)oc4c3)n2C)n(C)c1=O	-2.93% (inactive)
COc1ccc(NC(=O)CN(c2cc(C)cc(C)c2)S(=O)(=O)c2c(C)noc2C)cc1OC	0.26% (inactive)
CCOc1ccc(N2CC(C(=O)Nc3ccccc3OC)CC2=O)cc1 (stereo not drawn)	-3.87% (inactive)
CC(C)CNc1oc(-c2ccc(F)cc2)nc1C#N	-7.47% (inactive)
O=C(Nc1nnc(N2CCCCCC2)s1)c1cc(-c2ccc(Br)cc2)on1	-5.13% (inactive)
Cc1ccc(N=Cc2ccc[nH]2)c(O)c1	-2.56% (inactive)
CCCOC(=O)c1[nH]c2c(c1C)C(=O)CC(c1cc(OC)c(OC)c(OC)c1)C2 (stereo not drawn)	-0.26% (inactive)
C=CCSc1nc2sc(C)c(C)c2c(=O)[nH]1	-5.87% (inactive)
O=C(c1ccc(Br)cc1)N1CCN(S(=O)(=O)c2ccccc2)CC1	3.33% (inactive)
CN(C(=O)c1ccco1)c1nnc(C23CC4CC(CC(C4)C2)C3)s1	-3.73% (inactive)
COc1ccc(-c2nc3c(n2O)CCC/C3=N\O)cc1	-1.43% (inactive)
CC1CCC(NC(=O)C2(C)CCC(=O)N2Cc2cccnc2)CC1 (stereo not drawn)	2.18% (inactive)
Cc1cnc(NC(=O)CSc2nnc(COc3c(C)cccc3C)o2)s1	-5.33% (inactive)
